Drawing on PubChem BioAssay, this text covers inhibition and activation for 15 compounds.

Test [1] deals with Receptor-interacting serine/threonine-protein kinase 2 (Homo sapiens) (UniProt O43353). Kind of test: NOD2-RIPK2 binding disruptors, retest, confirmation, fluorescence, CHO cells, BLA complementation, triplicate (AID 624370;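 active = mean inhibition across replicates above a set limit taken from the earlier primary screen, cut at about 21% in these data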;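 note: 0% = DMSO-only wells and the high end = clavulanate BLA-blocked wells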). The following applies: CCF4 FRET, at 4.98 µM, hits give high values.
The nature of test [2]: beta-lactamase reporter inhibitors in CHO cells, confirmation, artefact control for NOD2-RIPK2 interaction inhibitor project, cell-based, CHO-K1 CMV-bla, CCF4 FRET, fluorescence (AID 624371;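 active = mean inhibition above the low-control mean inhibition plus three low-control SD, cut at about 11% in these data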;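 note: 0% = DMSO only wells and 100% = clavulanate high control wells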). The note with it: CCF4 FRET ratio, counterscreen, at 4.98 µM, hits give high values. A general note: The purpose of a counterscreen is to sort out artefacts and off-target activity.
Test [3] concerns the target Nuclear receptor coactivator 1 (Homo sapiens) (UniProt Q15788). Kind of test: SRC1 coactivator transcriptional activity inhibitors, confirmation, cell-based, luminescence, quadruplicate (AID 588820;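 active = mean inhibition above 46.68%, the untreated control wells mean plus 3 SD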;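 note: 0% = DMSO wells and 100% = gossypol 36 µM treated wells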). The following applies: HEK293 GAL4-SRC1 luciferase reporter, at 3.6 µM, hits give high values. In general terms: Reporter assays use an easily measured gene product as a stand-in for the process of interest.

The nature of test [4]: VP16 transactivation inhibitors, counter-screen for SRC1 inhibitor project, cell-based, luminescence, high throughput (AID 588824; in the data active = inhibition above about 25%). The note with it: cell-based VP16 transactivation luciferase luminescence; at 3.6 µM; hits give high values.
The nature of test [5]: Gal4-VP16 luciferase reporter inhibitors, counter-screen for COUP-TFII antagonist project, cell-based, luminescence, HEK293 (AID 687007; in the data active = inhibition above about 13%). The following applies: at 8.5 µM, hits give high values.
Test [6] addresses COUP transcription factor 2 (Homo sapiens) (UniProt P24468). The test can be described thus: NR2F2 transcriptional activity inhibitors, confirmation, cell-based, luciferase reporter, HEK293, triplicate (AID 687008;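 active = mean inhibition over three repeats above a set limit taken from the earlier primary screen, cut at about 38% in these data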;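 note: 100% = cells given the luciferase reporter alone without the COUP-TF2 vector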). The following applies: HEK293 NGFI-A luciferase reporter, luminescence; at 8.5 µM; hits give high values.
The target of test [7] is Galanin receptor type 2 (Homo sapiens) (UniProt O43603). The test can be described thus: GALR2 antagonists, retest of hits, confirmation, cell-based (AID 866; in the data active = inhibition above about 27%;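 note: cells stimulated with galanin at about its EC80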). The following applies: GALR2-expressing cells, antagonist mode, at 4 µM, hits give high values.
Test [8] in a line: inhibitors of NFAT-driven beta-lactamase reporter, confirmation, counter-screen for GALR2 antagonist project, CHO NFAT-bla cells, FRET readout (AID 867;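 active = inhibition above the mean inhibition across tested compounds plus 3 SD, cut at about 27% in these data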;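 note: 0% = 500 nM thapsigargin stimulated wells and 100% = unstimulated BSA only wells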). The following applies: thapsigargin-stimulated, at 4.2 µM, hits give high values.
The nature of test [9]: StAR promoter reporter inhibitors, counter-screen for LRH-1 inverse agonist project, cell-based, luminescence, high throughput (AID 651611; in the data active = inhibition above about 28%). The following applies: StAR promoter luciferase reporter counterscreen, at 3.6 µM, hits give high values.
For test [10], the target named is Nuclear receptor subfamily 5 group A member 2 (Homo sapiens) (UniProt O00482). Kind of test: LRH-1 (NR5A2) inverse agonists, retest, confirmation, cell-based, luminescence (AID 651613; in the data active = inhibition above about 42%;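 note: HEK293T cells co-transfected with LRH-1 and StAR promoter luciferase reporter; 0% = vehicle wells and 100% = parental cells lacking receptor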). The following applies: cell-based LRH-1 luciferase reporter, inverse agonism; at 3.6 µM; hits give high values.
Test [11] addresses Steroidogenic factor 1 (Homo sapiens) (UniProt Q13285). Kind of test: SF1 (NR5A1) inverse agonists, counter-screen for LRH-1 inverse agonist project, cell-based, luminescence, high throughput (AID 651614; in the data active = inhibition above about 44%;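 note: cells cotransfected with StAR promoter reporter and SF1 expression vector; 0% = vehicle on cells with receptor and 100% = vehicle on cells lacking receptor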). The note with it: cell-based SF1 luciferase reporter, at 3.6 µM, hits give high values.
The nature of test [12]: VP16 transactivation reporter inhibitors, counter-screen for LRH-1 inverse agonist project, cell-based, luminescence, high throughput (AID 651615; in the data active = inhibition above about 33%). The note with it: Gal4-VP16 luciferase reporter cells, at 3.6 µM, hits give high values.
The subject of test [13] is transactivating tegument protein VP16 (Human herpesvirus 1). The test can be described thus: VP16 transactivation reporter inhibitors, counter-screen for SRC2 inhibitor project, cell-based, luminescence, single concentration (AID 652007; in the data active = inhibition above about 36%). The following applies: cell-based VP16 transactivation luciferase reporter, at 8.9 µM, hits give high values.
For test [14], the target named is Nuclear receptor coactivator 2 (Homo sapiens) (UniProt Q15596). The test can be described thus: SRC2 coactivator transcriptional activity inhibitors, confirmation, cell-based, luminescence, HEK293, triplicate (AID 652008;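 active = mean inhibition above 46.5%, the solvent-only control mean plus 3 SD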;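 note: 0% = DMSO-treated cells and 100% = Gossypol at 36 µM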). The note with it: HEK293 GAL4-SRC2 luciferase reporter, at 8.9 µM, hits give high values.
Test [15] addresses (Lyso)-N-acylphosphatidylethanolamine lipase (Mus musculus) (UniProt Q8VD66). The test can be described thus: ABHD4 inhibitors, retest, confirmation, biochemical, fluorescence polarization, mouse (AID 720658;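 active = mean inhibition across replicates above the hit cutoff set in the primary screen, cut at about 30% in these data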;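 note: 0% = wild-type ABHD4 with DMSO and 100% = catalytically dead S159A mutant with DMSO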). The following applies: purified mABHD4, FP-Rh probe fluorescence polarization; at 8.92 µM; hits give high values. For orientation: In fluorescence polarisation assays a small probe gives low polarisation when free and higher when bound to something large.

Test [16] relates to DAF-12 nuclear receptor (Heterodera glycines), GAL4-LBD fusion. Kind of test: H. glycines DAF-12 receptor agonists, confirmation, cell-based, luminescence, HEK293, GAL4-LBD fusion (AID 743050;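 active = mean activation over triplicate wells above the hit cutoff derived from the earlier primary screen, cut at about 11% in these data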;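 note: 0% = DMSO low control and 100% = 2 mM sodium butyrate high control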). The following applies: HEK293 GAL4-hgDAF12 luciferase reporter, agonist mode; at 6.8 µM; hits give high values; percent of butyrate response.
Test [17] addresses Oxysterols receptor LXR-beta (Homo sapiens) (UniProt P55055). The test can be described thus: LXR agonists, Gal4 luciferase reporter, confirmation, counter-screen for hgDAF-12 agonist project, cell-based, luminescence, HEK293, H. glycines campaign (AID 743051;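 active = mean activation of the triplicate above a set limit carried over from the primary screen, none filed active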). The following applies: 24 h, at 6.8 µM, hits give high values.
Test [18] deals with Photoreceptor-specific nuclear receptor (Homo sapiens) (UniProt Q9Y5X4). The test can be described thus: NR2E3 agonist confirmation in cells, cell-based, luminescence, CHO-S two-hybrid (AID 624378;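 active = average inhibition above a cutoff equal to the mean inhibition of all tested compounds plus one SD, cut at about 70% in these data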;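 note: 0% = DMSO in NR2E3 cells and 100% = DMSO in cells lacking NR2E3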). The note with it: CHO-S mammalian two-hybrid NR2E3-NCOR, luciferase luminescence; at 3.98 µM; hits give high values.
Test [19] is described as follows: GAL4-VP16 reporter modulators, confirmation, counter-screen for NR2E3 agonist project, cell-based, luminescence, CHO-S, high throughput (AID 624379).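 Note: luciferase from a UAS reporter driven by GAL4-VP16 transactivation; 0% = DMSO with VP16-transfected cells and 100% = DMSO with cells lacking VP16; higher means less reporter light so more repression of VP16 activity.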 The following applies: CHO-S GAL4-VP16 luciferase reporter, at 3.98 µM, hits give high values.

Values without a mark were called inactive. The list shows a part of the results. The source made the active and inactive calls.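 Rule for the calls, unless noted: active = mean inhibition above a cutoff equal to the average over all tested compounds plus one standard deviation (cut at about 70% in these data); inactive = the rest.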

COUP transcription factor 2 (Homo sapiens), sequence (P24468 whole entry, looked up): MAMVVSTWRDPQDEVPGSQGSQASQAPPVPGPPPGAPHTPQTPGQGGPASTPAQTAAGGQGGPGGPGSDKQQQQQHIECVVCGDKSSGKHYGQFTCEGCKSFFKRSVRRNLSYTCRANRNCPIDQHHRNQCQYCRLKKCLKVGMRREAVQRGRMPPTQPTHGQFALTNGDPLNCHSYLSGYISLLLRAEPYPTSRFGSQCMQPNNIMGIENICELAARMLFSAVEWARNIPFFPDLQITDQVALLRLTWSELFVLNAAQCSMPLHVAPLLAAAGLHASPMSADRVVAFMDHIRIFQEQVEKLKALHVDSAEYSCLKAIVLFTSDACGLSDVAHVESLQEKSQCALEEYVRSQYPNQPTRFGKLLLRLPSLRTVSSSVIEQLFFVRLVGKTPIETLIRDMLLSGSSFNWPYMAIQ
Photoreceptor-specific nuclear receptor (Homo sapiens), sequence (Q9Y5X4 whole entry, looked up, the tested form may be a part): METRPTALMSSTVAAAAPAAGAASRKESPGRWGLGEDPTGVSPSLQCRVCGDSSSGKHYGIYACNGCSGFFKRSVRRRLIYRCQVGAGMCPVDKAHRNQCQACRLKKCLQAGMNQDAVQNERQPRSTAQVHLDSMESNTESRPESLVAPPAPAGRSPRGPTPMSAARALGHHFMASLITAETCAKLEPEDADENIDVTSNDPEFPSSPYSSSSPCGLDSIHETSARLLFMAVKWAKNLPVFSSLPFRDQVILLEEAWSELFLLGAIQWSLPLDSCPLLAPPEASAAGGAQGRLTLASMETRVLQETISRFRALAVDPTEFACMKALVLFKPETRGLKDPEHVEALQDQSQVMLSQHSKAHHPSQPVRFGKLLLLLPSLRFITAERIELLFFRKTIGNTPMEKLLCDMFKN
Nuclear receptor coactivator 2 (Homo sapiens), sequence (Q15596 whole entry, looked up, the tested form may be a part): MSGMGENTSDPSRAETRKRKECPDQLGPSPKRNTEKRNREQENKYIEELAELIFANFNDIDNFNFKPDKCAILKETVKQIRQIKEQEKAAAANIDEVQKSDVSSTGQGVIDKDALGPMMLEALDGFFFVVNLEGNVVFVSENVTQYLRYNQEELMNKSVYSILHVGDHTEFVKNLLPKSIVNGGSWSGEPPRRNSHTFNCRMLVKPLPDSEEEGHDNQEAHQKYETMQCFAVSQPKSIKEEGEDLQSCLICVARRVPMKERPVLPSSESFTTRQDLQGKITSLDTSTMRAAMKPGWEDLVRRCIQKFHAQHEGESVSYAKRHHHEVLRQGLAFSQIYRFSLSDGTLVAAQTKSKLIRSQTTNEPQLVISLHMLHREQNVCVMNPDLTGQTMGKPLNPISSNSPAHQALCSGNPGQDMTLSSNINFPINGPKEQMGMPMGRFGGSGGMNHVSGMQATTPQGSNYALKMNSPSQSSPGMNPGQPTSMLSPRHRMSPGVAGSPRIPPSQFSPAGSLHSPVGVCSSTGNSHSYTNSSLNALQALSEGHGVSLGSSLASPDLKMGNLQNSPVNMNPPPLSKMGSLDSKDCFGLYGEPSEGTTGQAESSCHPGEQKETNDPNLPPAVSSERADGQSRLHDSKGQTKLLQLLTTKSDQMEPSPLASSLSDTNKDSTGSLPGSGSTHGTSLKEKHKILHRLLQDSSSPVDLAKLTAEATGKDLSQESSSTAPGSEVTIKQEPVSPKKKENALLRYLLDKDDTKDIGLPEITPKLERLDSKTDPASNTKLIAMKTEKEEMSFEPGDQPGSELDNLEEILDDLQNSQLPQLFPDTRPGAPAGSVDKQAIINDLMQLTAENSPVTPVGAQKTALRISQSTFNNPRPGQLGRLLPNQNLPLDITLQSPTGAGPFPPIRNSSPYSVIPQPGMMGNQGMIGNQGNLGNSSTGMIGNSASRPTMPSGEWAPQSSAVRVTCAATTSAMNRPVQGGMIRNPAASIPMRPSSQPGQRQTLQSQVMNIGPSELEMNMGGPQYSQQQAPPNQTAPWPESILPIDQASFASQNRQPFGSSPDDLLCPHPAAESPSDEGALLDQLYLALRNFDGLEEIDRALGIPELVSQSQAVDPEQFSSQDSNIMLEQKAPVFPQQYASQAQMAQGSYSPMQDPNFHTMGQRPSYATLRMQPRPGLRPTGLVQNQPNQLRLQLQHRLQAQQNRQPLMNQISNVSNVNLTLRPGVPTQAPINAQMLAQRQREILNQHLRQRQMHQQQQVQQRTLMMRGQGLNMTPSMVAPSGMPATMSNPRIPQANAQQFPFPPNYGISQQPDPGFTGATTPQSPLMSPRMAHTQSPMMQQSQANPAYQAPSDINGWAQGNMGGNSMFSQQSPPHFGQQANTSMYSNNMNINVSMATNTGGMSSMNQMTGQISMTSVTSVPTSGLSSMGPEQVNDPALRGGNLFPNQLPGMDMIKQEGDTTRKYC
Nuclear receptor coactivator 1 (Homo sapiens), sequence (Q15788 whole entry, looked up, the tested form may be a part): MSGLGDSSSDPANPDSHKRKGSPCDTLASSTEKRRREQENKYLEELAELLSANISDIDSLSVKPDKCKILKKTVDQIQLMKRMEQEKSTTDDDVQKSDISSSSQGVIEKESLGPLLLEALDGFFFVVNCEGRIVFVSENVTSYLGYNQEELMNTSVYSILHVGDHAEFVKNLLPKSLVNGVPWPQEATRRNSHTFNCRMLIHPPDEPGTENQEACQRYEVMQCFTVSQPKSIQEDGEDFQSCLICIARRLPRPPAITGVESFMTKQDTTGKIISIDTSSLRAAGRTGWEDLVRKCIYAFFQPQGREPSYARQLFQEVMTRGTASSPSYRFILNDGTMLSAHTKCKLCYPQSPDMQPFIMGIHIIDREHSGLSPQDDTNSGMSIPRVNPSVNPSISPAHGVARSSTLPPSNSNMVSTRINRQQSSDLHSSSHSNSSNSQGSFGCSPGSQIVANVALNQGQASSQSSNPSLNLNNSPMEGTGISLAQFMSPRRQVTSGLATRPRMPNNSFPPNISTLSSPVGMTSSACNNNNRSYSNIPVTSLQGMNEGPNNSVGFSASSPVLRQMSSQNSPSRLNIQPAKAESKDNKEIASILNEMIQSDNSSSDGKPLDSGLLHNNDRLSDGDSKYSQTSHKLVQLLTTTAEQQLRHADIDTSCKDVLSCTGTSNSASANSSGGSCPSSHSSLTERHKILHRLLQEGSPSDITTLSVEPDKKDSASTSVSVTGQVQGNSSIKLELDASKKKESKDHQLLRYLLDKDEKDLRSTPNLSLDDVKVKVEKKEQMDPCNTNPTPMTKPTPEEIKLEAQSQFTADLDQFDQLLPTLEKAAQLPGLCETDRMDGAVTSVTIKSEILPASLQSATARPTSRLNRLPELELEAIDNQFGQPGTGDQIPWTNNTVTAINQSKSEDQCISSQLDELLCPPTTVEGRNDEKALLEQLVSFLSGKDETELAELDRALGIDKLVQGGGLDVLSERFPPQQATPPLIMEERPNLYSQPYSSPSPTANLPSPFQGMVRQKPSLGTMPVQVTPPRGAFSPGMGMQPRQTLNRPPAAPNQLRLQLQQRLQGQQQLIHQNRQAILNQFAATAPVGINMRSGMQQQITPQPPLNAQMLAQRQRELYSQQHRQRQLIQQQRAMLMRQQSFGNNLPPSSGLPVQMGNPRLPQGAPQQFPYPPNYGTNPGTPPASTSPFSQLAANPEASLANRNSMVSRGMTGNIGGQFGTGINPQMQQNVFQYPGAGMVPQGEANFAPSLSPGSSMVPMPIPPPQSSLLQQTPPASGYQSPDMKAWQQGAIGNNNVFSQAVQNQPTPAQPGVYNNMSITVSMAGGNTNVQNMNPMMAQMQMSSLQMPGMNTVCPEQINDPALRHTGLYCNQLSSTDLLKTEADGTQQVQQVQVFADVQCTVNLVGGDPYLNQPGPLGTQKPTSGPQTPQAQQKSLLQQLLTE
Galanin receptor type 2 (Homo sapiens), sequence (O43603 whole entry, looked up): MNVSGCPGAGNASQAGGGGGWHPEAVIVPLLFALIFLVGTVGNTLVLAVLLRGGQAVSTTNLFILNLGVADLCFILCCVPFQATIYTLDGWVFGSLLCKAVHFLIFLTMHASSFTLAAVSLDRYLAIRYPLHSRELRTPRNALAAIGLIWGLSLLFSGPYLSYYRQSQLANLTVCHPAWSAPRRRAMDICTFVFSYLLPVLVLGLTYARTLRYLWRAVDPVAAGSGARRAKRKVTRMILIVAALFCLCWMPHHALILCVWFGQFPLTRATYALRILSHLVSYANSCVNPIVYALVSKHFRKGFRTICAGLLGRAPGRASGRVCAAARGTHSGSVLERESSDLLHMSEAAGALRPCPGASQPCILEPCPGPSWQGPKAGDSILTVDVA
(Lyso)-N-acylphosphatidylethanolamine lipase (Mus musculus), sequence (Q8VD66 whole entry, looked up): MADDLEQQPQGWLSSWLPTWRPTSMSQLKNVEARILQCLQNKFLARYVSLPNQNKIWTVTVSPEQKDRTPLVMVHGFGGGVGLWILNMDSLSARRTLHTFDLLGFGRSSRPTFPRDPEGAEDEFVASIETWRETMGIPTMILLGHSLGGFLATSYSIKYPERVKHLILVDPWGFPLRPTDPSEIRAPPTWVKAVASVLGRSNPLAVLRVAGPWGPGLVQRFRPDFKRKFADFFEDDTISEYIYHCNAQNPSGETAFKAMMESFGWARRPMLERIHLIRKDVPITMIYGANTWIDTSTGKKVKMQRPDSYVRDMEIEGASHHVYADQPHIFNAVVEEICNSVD
Steroidogenic factor 1 (Homo sapiens), sequence (Q13285 whole entry, looked up, the tested form may be a part): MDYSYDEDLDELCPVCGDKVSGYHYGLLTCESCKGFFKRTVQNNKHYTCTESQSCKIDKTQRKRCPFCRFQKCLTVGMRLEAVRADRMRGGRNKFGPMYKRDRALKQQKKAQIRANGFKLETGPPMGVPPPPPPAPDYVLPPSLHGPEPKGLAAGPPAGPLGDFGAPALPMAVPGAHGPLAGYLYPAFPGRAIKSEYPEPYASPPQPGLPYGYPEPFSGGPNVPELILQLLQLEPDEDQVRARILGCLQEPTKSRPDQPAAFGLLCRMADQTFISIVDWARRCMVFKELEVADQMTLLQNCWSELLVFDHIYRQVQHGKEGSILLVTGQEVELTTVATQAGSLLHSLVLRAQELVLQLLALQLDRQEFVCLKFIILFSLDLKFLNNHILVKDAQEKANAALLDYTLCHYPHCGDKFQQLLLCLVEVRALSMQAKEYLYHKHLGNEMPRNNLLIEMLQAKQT

On to `O[C@H]1C[C@H](c2ccc(Cl)cc2)N(Cc2cccs2)C[C@@H]1n1cc(C2CC2)nn1`, for which the inhibition (usually the drop in the measured response relative to a control, in per cent) in [1] is -0.97%; in test [2] it was 0.34%.

Regarding `OC[C@@H]1CN(Cc2ccncc2)C[C@H](n2cnc3c(N4CCN(c5ccccc5)CC4)ncnc32)O1`, the inhibition in test [3] is 2.2%; in test [4] it was 37.8% (active); in test [5], 8.35%; in test [6], 44.6% (active).

Turning to `N#Cc1cccc(NC(=O)COC(=O)c2ccccc2C(=O)c2ccc(Cl)c([N+](=O)[O-])c2)c1`, the inhibition was 63.2% (active) in test [7] and 37.4% (active) in test [8].

`O=C1/C(=C\c2ccc([N+](=O)[O-])cc2)CS(=O)(=O)C/C1=C/c1ccc([N+](=O)[O-])cc1`: the inhibition is 2.1% in test [9], 89.5% (active) in test [10], 79.7% (active) in test [11] and 70.2% (active) in test [12].

For `Cc1cccc2sc(N(CCCN(C)C)C(=O)CCS(=O)(=O)c3ccccc3)nc12`, the inhibition in [13] is 12%; in test [14], 32.5%.

`O=C(O)c1ccc2c(c1)C(=O)N(c1ccc(/C=C/C(=O)c3ccccc3)cc1)C2=O`: the inhibition in [15] was 0.6%. Besides, the activation is 1.47% in test [16] and 0.05% in test [17].

Take `CC1CCCCN1S(=O)(=O)c1ccc(C(=O)Nc2nnc(-c3cccs3)o2)cc1` (stereo not drawn): the inhibition in test [18] is 49.5%; in test [19], 32%.

Consider `Cc1ccc(CS(=O)(=O)c2ncc(Cl)c(C(=O)Nc3nnc(C)s3)n2)cc1`, for which the inhibition in test [18] is 30.6%; in [19], -7.39%; in test [13], 27.1%; in test [14] it was 55% (active).

Take `Cc1cccc(NS(=O)(=O)c2ccc(-c3cnc(C4CC4)o3)cc2)c1`: the inhibition in test [18] was 53.5%; in test [19] it was 37.9%.

`COC(=O)c1sccc1NC(=O)CSc1ccccc1NS(=O)(=O)c1cc(Cl)ccc1Cl`: the inhibition was 84% (active) in test [18] and 74.7% (active) in [19].

Take `O=C(CCC(=O)N1CCN(S(=O)(=O)c2ccc(Cl)cc2)CC1)NCc1cccc(C(F)(F)F)c1`: the inhibition in [18] was 93.6% (active); in test [19] it was 81.6% (active); in test [5], 7.21%; in test [6], 53.4% (active).

For `CCCCCc1c(-c2ccc(OC)c(OC)c2)ncn1CCc1ccccc1OC`, the inhibition in test [18] was 73.5% (active); in [19], 35.4%; in test [5], 4.25%; in test [6], 25.6%.

For the compound `COc1ccc(CNS(=O)(=O)c2ccc(NC(=O)N3CCCCC3)cc2)cc1`, the inhibition is 55.3% in [18] and 52.4% in [19].

For the compound `COc1ccc(C(=O)NNC(=S)NC(=O)c2ccccc2[N+](=O)[O-])cc1`, the inhibition in [18] is 3.63%; in test [19] it was -6.68%.

Regarding `Cn1nccc1C(=O)NC1CCCc2c1cnn2-c1ccccc1F` (stereo not drawn), the inhibition in [18] was 93.7% (active); in [19], 86.2% (active); in test [5], 1.97%; in test [6], 66.8% (active).
